Insulin prom inh – TRM-6 insulin promoter activity inhibition; TRM-6 cells (human fetal islet line), insulin promoter-eGFP reporter, imaging; reporter expression induced with tamoxifen; inhibition, % at 2 µM; 0.9% of 130,000 active;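 active = inhibition above the mean plus 3 SD, with well images judged a real hit on visual review, cut at about 60% in these data, passing the limit was not always enough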
IL1B cytotox – HUVEC cytotoxicity counter-screen, IL-1B stimulated; HUVEC cell count loss, Hoechst imaging; cell count reduction, % at 2 µM; 0.41% of 94,000 active;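 active = cell count reduction more than 3 SD above the screen-wide mean, cut at about 70% in these data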;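 note: normalized per plate to untreated control cells as the no-loss baseline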
NFkB transloc pot – enhances IL-1B driven NFkB nuclear translocation | 0.3% of 94,000 active | activation, % at 2 µM | HUVEC IL-1B NFkB p65 nuclear translocation imaging | AID 819;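 active = activation above 40%, about the mean plus 3 SD, also judged a hit on visual image review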;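 note: percent activation is computed from the nuclear over cytoplasmic p65 intensity ratio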
IL1B NFkB inh – blocks IL-1B driven NFkB nuclear translocation in HUVEC cells. HUVEC IL-1B NFkB p65 nuclear translocation imaging. inhibition, % at 2 µM. 0.43% of 94,000 active. AID 796;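 active = inhibition above about 30% together with a positive call from visual inspection of the well image, limit read from the data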;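 note: nuclear over cytoplasmic p65 intensity ratio measured by imaging; 0% = IL-1B stimulated DMSO wells and 100% = unstimulated DMSO wells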
Starred values were filed as active, the others as inactive; x = not tested or not shown. An excerpt weighted towards active compounds, which were near 1.4% of everything screened.

SMILES	Insulin prom inh	IL1B cytotox	NFkB transloc pot	IL1B NFkB inh
S=C(NCCc1ccccc1)Nc1cccc2cnccc12	73*	x	x	x
COc1cccc(OCCNc2cc(Cl)ccc2[N+](=O)[O-])c1	78*	-45	22	-22
CCN(CC)CCN(C(=O)c1ccc(S(=O)(=O)N2CCCCC2)cc1)c1nc2cc3c(cc2s1)OCO3	75*	x	x	x
O=C(NC1CCCC1)C(c1ccccc1)N(C(=O)c1ccno1)c1ccccc1 (stereo not given)	60	73*	-46	46*
Cc1cc(C)cc(CSCC(=O)NN=C2CCCCCC2)c1	-47	x	x	x
O=C(O)C1C2C=CC(C2)C1C(=O)N1CCOCC1 (stereo not given)	50	x	x	x
Cc1n[nH]c(C)c1S(=O)(=O)N1CCN(C(=O)c2ccco2)CC1	x	-4	2	-2
CCOC(=O)c1c(NC(=O)COC)sc(C(C)=O)c1C	x	-23	0	0
CC(=O)c1cnc(-c2ccccc2Cl)s1	77*	x	x	x
Cc1cc(C(=O)CSc2nnnn2-c2ccc(O)cc2)c(C)n1C	-33	x	x	x
Cc1ccc(CNC(=O)c2ccc(CNc3c(N4CCCC4)c(=O)c3=O)cc2)cc1	x	0	41*	-41
COc1ccc2[nH]c(=O)c(CN(C(=O)c3cccnc3)c3ccccc3)cc2c1	-22	-4	67*	-67
CCOC(=O)C1CCN(C(=O)C2CCN(S(=O)(=O)c3cccc4cccnc34)CC2)CC1	x	-36	16	-16
CCN(CC)c1cc2nc(C)n(Cc3ccccc3)c(=O)c2cc1NC(=O)C1CC1	85*	-10	11	-11
COc1ccc(CNS(=O)(=O)NCc2ccc(C)cc2)cc1	46	x	x	x
CCOc1ccc(C)cc1S(=O)(=O)n1ccc(C)n1	6	-5	-10	10
COc1cccc(C(=O)N2CCOCC2)c1	65*	x	x	x
CC(NC(=O)C1CCCC1)C1CC2CCC1C2 (stereo not given)	71*	x	x	x
COc1cc(-c2nc3cccc(C)n3c2NCC2CCCO2)ccc1O (stereo not given)	-50	x	x	x
CC(=O)Nc1ccc(S(=O)(=O)NC2(C(F)(F)F)NC(=O)N(C3CCCCC3)C2=O)cc1 (stereo not given)	12	-6	1	-1
Cc1ccc(C(=O)OCn2ncc(Cl)c(Cl)c2=O)cc1	-194	20	-79	79*
CCOc1ccc(C(=O)OCCN(C)C)cc1	-75	-1	58*	-58
CCCCN(C)S(=O)(=O)c1c(C)[nH]c(=O)[nH]c1=O	7	-45	-1	1
CCOc1ccccc1N(C(=O)CNC(=O)c1ccco1)C(C(=O)NC(C)(C)C)c1ccncc1 (stereo not given)	18	-122	-9	9
CCCNC(=O)CC1Sc2ccccc2NC1=O (stereo not given)	-111	-7	43*	-43
SMILES	Insulin prom inh	IL1B cytotox	NFkB transloc pot	IL1B NFkB inh
Cc1ccc(OCCn2c(=S)[nH]c3c(N)ncnc32)cc1	-7	x	x	x
Oc1ccc(-n2cnnn2)cc1	7	89*	-2	2
O=c1c2c3c(sc2nc2sc(C4CC4)nn12)CCCC3	56	78*	-88	88*
Cn1ncc(Br)c1C(=O)Nc1ccc(F)cc1F	45	88*	-98	98*
CCCC(=O)C1=C(O)C(C(=O)OC)C(C)(C)CC1=NC(C)C (stereo not given)	-480	10	9	-9
CCn1c(NC(=O)c2ccco2)c(-c2ccccc2Cl)c(=O)c2ccccc21	90*	-73	15	-15
CC1(C)C=C(c2ccc(O)cc2)CC(C)(C)N1	64	-44	-45	45*
CCOc1ccc(CN(C)CC(=O)NCc2ccccc2Cl)cc1	-25	x	x	x
Cn1nc(C(=O)NCc2ccccc2)c2ccccc2c1=O	36	1	10	-10
COc1ccc(Cl)cc1NC(=O)CSc1nncn1-c1cccnc1	-7	-5	9	-9
CCOC(=O)N1CCC(N2C(=O)c3ccccc3C2Nc2ccccc2)CC1 (stereo not given)	x	-18	-4	4
O=C(c1cccc(C(F)(F)F)c1)N1CCOC12CCN(c1ncc(C(F)(F)F)cc1Cl)CC2	x	-15	-33	33*
CCN1C(=O)/C(=C/c2ccc(OC)c(OC)c2)N=C1SCC(=O)NCc1ccco1	27	x	x	x
CC(C)(C)C(=O)Nc1ccc(S(=O)(=O)c2ccc(NC(=O)C(C)(C)C)cc2)cc1	75*	-32	28	-28
CCN(C#N)c1nc(NC(C)C)nc(NC(C)C)n1	12	-5	6	-6
Cn1c(=O)oc2cc(S(=O)(=O)N3CCN(c4ccc(F)cc4)CC3)ccc21	70*	17	-21	21
Cc1cccc(NC(=O)c2ccc(C(=O)c3ccccc3)o2)c1	0	x	x	x
CC(C)NC(=O)COC(=O)c1cncc(Br)c1	-11	x	x	x
O=C(O)Cc1ccc(O)c(F)c1	-38	x	x	x
Cn1c(SCC(=O)Nc2ccc3c(c2)OCO3)nnc1-c1cnccn1	13	86*	-24	24
O=C(Cn1cnc2c(oc3ccccc32)c1=O)NCc1ccco1	82*	-2	12	-12
CC(C)CC(=O)Nc1ccc(N2CCOCC2)cc1	x	8	-20	20
COc1ccc(N(C)S(=O)(=O)c2cccc(C(=O)Nc3nc4ccccc4[nH]3)c2)cc1	71*	x	x	x
CCOC(=O)c1ccc(NC(=O)Cn2ncc(Cl)c(Cl)c2=O)cc1	-170	x	x	x
Cc1ccc(C(=O)Nc2ccc(O)cc2C(=O)O)cc1C	23	8	119*	-119
SMILES	Insulin prom inh	IL1B cytotox	NFkB transloc pot	IL1B NFkB inh
Cc1cc(C)c2c(N)c(C(=O)c3ccc(Cl)c(Cl)c3)sc2n1	70*	x	x	x
O=C(Nc1ccccc1Cl)OCc1cncs1	67*	x	x	x
O=C(CNC(=O)c1ccccc1C(=O)O)c1ccccc1	78*	-62	30	-30
CCOC(=O)C1C(=O)NC(N2CCCCC2)=NC1c1ccccc1 (stereo not given)	6	x	x	x
c1ccc(-c2cc3c(ccc4nonc43)nn2)cc1	x	27	57*	-57
On1onc2c3cc(-c4ccccc4)nc3ccc21	-127	35	-1	1
Fc1ccc(Oc2ncccn2)c(F)c1	-13	x	x	x
Cc1noc(C)c1COc1ccc(C(=O)OC(C)C(=O)Nc2ccc(S(=O)(=O)N3CCOCC3)cc2)cc1 (stereo not given)	-52	x	x	x
CC1(C)CC(=O)C=C(Nc2ccc(S(N)(=O)=O)cc2)C1	-407	8	-34	34*
Cc1ccc(/C=C/C(=O)NCc2ccccn2)o1	66*	x	x	x
O=C(Nc1ccccc1)N1CC=C(c2ccccc2)CC1	75*	-38	19	-19
COc1ccc(/C=C/C(=O)NCC(=O)N2CCC(N(C)CCN3CCOCC3)CC2)cc1OC	-39	x	x	x
COCc1nnc(NS(=O)(=O)c2ccc(Br)cc2)s1	-6	3	-4	4
O=C1CC(c2ccc(F)cc2)Cc2nc(NCC3CCCO3)ncc21 (stereo not given)	27	-8	-48	48*
CS(=O)(=O)N(CC(=O)NCc1ccc2c(c1)OCO2)Cc1ccc(Cl)cc1	-44	-33	22	-22
O=C(CN1CCN(CC(=O)Nc2ccccc2C(F)(F)F)CC1)Nc1ccccc1F	85*	-3	-6	6
O=C(Cn1c(=O)oc2ccccc21)c1ccccc1	73*	30	-7	7
COc1ccc(C(=O)C(CN2CCOCC2)c2ccccc2)cc1F (stereo not given)	71*	-5	-11	11
COc1cccc(OC)c1C(=O)NN1CCCCC1	18	-30	3	-3
